According to PubChem BioAssay (NCATS):
Inconclusive results are not listed. Where a call stands in place of a potency, no number is given. The source made the active and inactive calls. Unless noted, calls follow the shape of the dose curve; as a rule, active = well fitted inhibition curve with a large enough effect; inconclusive = small, poorly fitted or top-dose-only effect; inactive = flat fitted curve, though single readings scatter. Bridge positions count the residues as written; N and C are the ends. Square brackets hold non-standard residues; d marks the D form. Peptide text beside a SMILES is read from it. * marks the point of attachment. Ileψ(thiazoline)Cys = CC[C@H](C)[C@H](N)C1=N[C@H](C(=O)*)CS1; d(aIle) = CC[C@H](C)[C@@H](N)C(=O)O; dOrn = NCCC[C@@H](N)C(=O)O

What was measured:
[1] = S16 Schwann cell PMP22 intronic element beta-lactamase assay (AID 624044; calls by dose curve; also: nearly all actives have a fitted effect of over 15% in size)
How it was run: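 Rat S16 Schwann cells with beta-Lac driven by a PMP22 intronic element, compound-treated 24 h at 37 °C. LiveBLAzer FRET B/G read: 460 nm normalized to potassium clavulanate vs DMSO; 535 nm FRET as viability; concentration-effect curves classified.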

3D7 = test: qHTS profiling for inhibitors of Plasmodium falciparum proliferation (AID 504749); also: nearly all actives have a fitted effect of over 60% in size; also: potency is read from the fitted curve at half-maximal effect; conditions: P. falciparum in erythrocytes, SYBR Green DNA, 72 h; series mostly up to 12.8 µM
How it was run: (§1)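 P. falciparum-infected erythrocytes (0.3% parasitemia, 2.5% hematocrit final) were exposed to compounds for 72 h at 37 C in 5% CO2, then lysed with SYBR Green buffer overnight at room temperature; parasite DNA fluorescence was normalized to artemisinin and DMSO controls.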

AS120 = test: as above; conditions: P. falciparum in erythrocytes, SYBR Green DNA, 72 h; series mostly up to 12.8 µM
How it was run: as §1

ATS189 = test: as above; conditions: P. falciparum in erythrocytes, SYBR Green DNA, 72 h; series mostly up to 12.8 µM
How it was run: as §1

ATS95 = test: as above; conditions: P. falciparum in erythrocytes, SYBR Green DNA, 72 h; series mostly up to 12.8 µM
How it was run: as §1

CP201 = test: as above; conditions: P. falciparum in erythrocytes, SYBR Green DNA, 72 h; series mostly up to 12.8 µM
How it was run: as §1

CP217 = test: as above; conditions: P. falciparum in erythrocytes, SYBR Green DNA, 72 h; series mostly up to 12.8 µM
How it was run: as §1

CP238 = test: as above; conditions: P. falciparum in erythrocytes, SYBR Green DNA, 72 h; series mostly up to 12.8 µM
How it was run: as §1

CP252 = test: as above; conditions: P. falciparum in erythrocytes, SYBR Green DNA, 72 h; series mostly up to 12.8 µM
How it was run: as §1

CP262 = test: as above; conditions: P. falciparum in erythrocytes, SYBR Green DNA, 72 h; series mostly up to 12.8 µM
How it was run: as §1

CP266 = test: as above; conditions: P. falciparum in erythrocytes, SYBR Green DNA, 72 h; series mostly up to 12.8 µM
How it was run: as §1

CP297 = test: as above; conditions: P. falciparum in erythrocytes, SYBR Green DNA, 72 h; series mostly up to 12.8 µM
How it was run: as §1

CP305 = test: as above; conditions: P. falciparum in erythrocytes, SYBR Green DNA, 72 h; series mostly up to 12.8 µM
How it was run: as §1

CP315 = test: as above; conditions: P. falciparum in erythrocytes, SYBR Green DNA, 72 h; series mostly up to 12.8 µM
How it was run: as §1

CP329 = test: as above; conditions: P. falciparum in erythrocytes, SYBR Green DNA, 72 h; series mostly up to 12.8 µM
How it was run: as §1

DFO2036 = test: as above; conditions: P. falciparum in erythrocytes, SYBR Green DNA, 72 h; series mostly up to 12.8 µM
How it was run: as §1

N140 = test: as above; conditions: P. falciparum in erythrocytes, SYBR Green DNA, 72 h; series mostly up to 12.8 µM
How it was run: as §1

PC15 = test: as above; conditions: P. falciparum in erythrocytes, SYBR Green DNA, 72 h; series mostly up to 12.8 µM
How it was run: as §1

SC27B = test: as above; conditions: P. falciparum in erythrocytes, SYBR Green DNA, 72 h; series mostly up to 12.8 µM
How it was run: as §1

W2 = test: as above; conditions: P. falciparum in erythrocytes, SYBR Green DNA, 72 h; series mostly up to 12.8 µM
How it was run: as §1

Row | Structure (SMILES) | Potency [1] | Potency (3D7) | Potency (AS120) | Potency (ATS189) | Potency (ATS95) | Potency (CP201) | Potency (CP217) | Potency (CP238) | Potency (CP252) | Potency (CP262) | Potency (CP266) | Potency (CP297) | Potency (CP305) | Potency (CP315) | Potency (CP329) | Potency (DFO2036) | Potency (N140) | Potency (PC15) | Potency (SC27B) | Potency (W2)
1 | C[C@@H]1C[C@H]2[C@@H]3C[C@H](F)C4=CC(=O)C=C[C@@]4(C)[C@]3(F)[C@H](O)C[C@]2(C)[C@@]1(O)C(=O)CO | inactive | inactive | inactive | inactive | inactive | inactive | inactive | inactive | inactive | inactive | inactive | inactive | inactive | inactive | inactive | inactive | inactive | inactive | inactive | inactive
2 | NCc1ccccc1CC(=O)N[C@@H]1C(=O)N2C(C(=O)O)=C(CSc3nnnn3CC(=O)O)CS[C@@H]12 | inactive | inactive | inactive | inactive | inactive | inactive | inactive | inactive | inactive | inactive | inactive | inactive | inactive | inactive | inactive | inactive | inactive | inactive | inactive | inactive
3 | CCC(=O)OCC(=O)[C@@]1(OC(=O)CC)[C@H](C)C[C@@H]2[C@@H]3[C@H]([C@@H](O)C[C@@]21C)[C@]1(C)C=CC(=O)C=C1C[C@@H]3Cl | inactive | – | – | – | – | inactive | – | – | inactive | inactive | inactive | 5.1 µM (active) | – | inactive | inactive | – | – | – | – | 1.61 µM (active)
4 | CC[C@H](C)[C@H](N)C1=N[C@H](C(=O)N[C@@H](CC(C)C)C(=O)N[C@@H](CCC(=O)O)C(=O)N[C@@H](C(=O)N[C@H]2CCCCNC(=O)[C@@H](CC(N)=O)NC(=O)[C@@H](CC(=O)O)NC(=O)[C@@H](Cc3cnc[nH]3)NC(=O)[C@@H](Cc3ccccc3)NC(=O)[C@@H]([C@@H](C)CC)NC(=O)[C@@H](CCCN)NC2=O)[C@@H](C)CC)CS1 ({Ileψ(thiazoline)Cys}-LE[d(aIle)]K[dOrn][d(aIle)][dF][dH][dD][dN]; lactam 4-C) | – | inactive | inactive | inactive | inactive | inactive | inactive | inactive | inactive | inactive | inactive | inactive | inactive | inactive | inactive | inactive | inactive | inactive | – | inactive
5 | CO[C@@H]1C[C@H](O[C@H]2[C@@H](C)[C@H](O[C@@H]3O[C@@H](C)C[C@@H](N(C)C)[C@@H]3OC(C)=O)[C@H](C)C[C@]3(CO3)C(=O)[C@H](C)[C@H](OC(C)=O)[C@H](C)[C@H](C)OC(=O)[C@@H]2C)O[C@H](C)[C@@H]1OC(C)=O | inactive | inactive | inactive | inactive | inactive | inactive | inactive | inactive | inactive | – | inactive | inactive | inactive | inactive | – | inactive | inactive | inactive | inactive | –
6 | C[C@H](O)Cn1cnc2c1c(=O)n(C)c(=O)n2C | inactive | inactive | inactive | inactive | inactive | inactive | inactive | inactive | inactive | inactive | inactive | inactive | inactive | inactive | inactive | inactive | inactive | inactive | inactive | inactive
